We go through 12 compounds from PubChem BioAssay (NCI).

Holding throughout (assay): NCI-60 one-dose screen, 48 h (100 = growth as untreated, 0 = no growth, -100 = all killed)
What all share (conditions): 10 µM unless noted

The test system of assay [1] is SR leukemia.
Assay [2] has as its system RPMI-8226 leukemia.
The subject of assay [3] is OVCAR-8 ovarian.
Assay [4] deals with OVCAR-5 ovarian.
The subject of assay [5] is OVCAR-4 ovarian.
For assay [6], the system named is SK-OV-3 ovarian.
Assay [7] concerns IGROV1 ovarian.
For assay [8], the system named is OVCAR-3 ovarian.
Assay [9] has as its system HS 578T breast.
For assay [10], the system named is NCI/ADR-RES ovarian.

Structures are written as SMILES. This is part of a sample that, as a whole, favours compounds with a hit. Of some 83,000 tested, about 20% had one in any assay.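 Assay: single dose, 48 h. Readout: percent growth (0 = no net growth; negative = cell death). Active: <10.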 Unmarked numbers belong to inactive results. Calls of active or inactive are those of the source.

Consider `Cc1cccc(C)c1NCc1nc(-c2ccccc2)n[nH]1`, for which the growth in assay [1] is 102%; in assay [2], 108%; in [3] it was 102%; in assay [4], 95.6%; in assay [5], 102%; in assay [6], 93.7%. Besides, the growth in [7] was 94.6%; in assay [8], 113%; in assay [9], 108%; in assay [10] it was 103%.
On to `CC1(C)CC[C@]2(CO)CC[C@]3(C)C(=CC[C@@H]4[C@@]5(C)CC[C@H](NCO)C(C)(C)[C@@H]5CC[C@]43C)[C@@H]2C1`, for which the growth in assay [1] is -34.7% (active); in assay [2], -29.1% (active); in [3] it was -35.6% (active); in assay [4] it was 2.64% (active); in assay [5], -32.5% (active); in [6], 70.8%. Further, the growth is -56% (active) in assay [7], -66.2% (active) in assay [8], 11.4% in assay [9] and -64.8% (active) in [10].
Take `CCCCN1CCCCn2c1nc1c2c(=O)n(C)c(=O)n1C`: the growth was 87.6% in assay [1]; 103% in assay [2]; 95.5% in assay [3]; 117% in assay [4]; 107% in assay [5]; 110% in assay [6]. Also, the growth was 106% in assay [7], 102% in assay [8], 100% in [9] and 99.9% in [10].
Turning to `CC1(C)C(=O)/C(=C\c2ccco2)C[C@]2(C)[C@H]3CC[C@@H]4[C@@H](C(=O)/C=C/c5ccco5)CC[C@@]4(C)[C@]3(C)CC[C@@H]12`, the growth in assay [1] was 71%; in assay [2], 75.5%; in assay [3], 80.5%; in assay [4], 115%; in [5] it was 83.6%; in assay [6], 109%. For the same compound, the growth in [7] is 96.2%; in [8], 95.2%; in assay [9], 77.8%; in [10] it was 95.1%.
Take `CC1(C)CC[C@]2(C(=O)Nc3ccccn3)CC[C@]3(C)C(=CC[C@@H]4[C@@]5(C)C/C(=C/c6ccncc6)C(=O)C(C)(C)[C@@H]5CC[C@]43C)[C@@H]2C1`: the growth in assay [1] is 8.26% (active); in [2], -0.291% (active); in assay [3], 41.5%; in assay [4] it was 75.5%; in assay [5], 17.1%; in assay [6], 71.8%. Further, the growth in assay [7] is 50.6%; in assay [8] it was 12.6%; in assay [9], 56.7%; in assay [10], 51.3%.
In the case of `COc1cc(-c2cc3ncccc3c3nc(N)c4cccnc4c23)cc(OC)c1OC`, the growth in [1] is 28.3%; in assay [2], 23.2%; in assay [3] it was 26.9%; in [4] it was 35.7%; in assay [5] it was 54.3%; in assay [6], 20.5%. Besides, the growth in [7] was 41%; in assay [8], 15.1%; in [9], 16.8%; in assay [10], 10.5%.
`OCC12CCCC(CO)(COC1)C2O` (stereo not given): the growth was 116% in assay [1]; 103% in assay [2]; 109% in assay [3]; 106% in [4]; 104% in [5]; 102% in assay [6]. Besides, the growth in [7] is 116%; in assay [8], 117%; in assay [9], 115%; in assay [10] it was 97.3%.
Take `Fc1ccc(Nc2nc(Nc3ccc(-c4nc5ccccc5[nH]4)cc3)nc(N3CCCC3)n2)cc1`: the growth in [1] is 10.7%; in assay [2], -11.6% (active); in assay [3] it was 81.7%; in assay [4], 97.4%; in [5], 88.6%; in assay [6] it was 75.1%. Besides, the growth is 83% in assay [7], 94.4% in [8], 84.6% in [9] and 63% in assay [10].
In the case of `c1cc(N2CCCC2)c2nc(-c3[nH]ncc3Nc3ncnc4[nH]ccc34)[nH]c2c1`, the growth in assay [1] is 5.49% (active); in [2] it was -7.49% (active); in [3], 1.75% (active); in assay [4], -9.59% (active); in [5], -13.6% (active); in assay [6], -8.07% (active). Moreover, the growth in [7] is -17.9% (active); in assay [8], -14% (active); in assay [9], -4.25% (active); in [10] it was -21.1% (active).
For the compound `COc1ccc(-c2nc(Nc3ccc(-c4nc5ccccc5[nH]4)cc3)nc(N3CCOCC3)n2)cc1`, the growth in assay [1] was 6.01% (active); in assay [2], -13.8% (active); in [3], 39.2%; in assay [4], 66.3%; in [5], 59.8%; in assay [6] it was 19.6%. Besides, the growth is 33.7% in assay [7], 5.15% (active) in assay [8], -11.9% (active) in [9] and 34.2% in assay [10].
Regarding `CCc1nnc(NC(=O)c2ccoc2COc2ccccc2)s1`, the growth is 26.4% in assay [1]; 30.8% in assay [2]; 63.8% in assay [3]; 84.7% in assay [4]; 92.2% in assay [5]; 75.9% in [6]. The growth was 53.4% in assay [7], 33.8% in [8], 62% in assay [9] and 12% in [10].
For the compound `CC(C)=CCC[C@](C)(O)[C@H]1CC[C@]2(C)[C@@H]1CC[C@@H]1[C@@]3(C)C/C(=C/c4ccc(Br)cc4)C(=O)C(C)(C)[C@@H]3CC[C@]12C`, the growth was 80.7% in [1]; 71.8% in [2]; 84.5% in assay [3]; 101% in assay [4]; 78.5% in assay [5]; 96.5% in assay [6]. In addition, the growth in assay [7] was 101%; in [8], 87.5%; in [9], 92.2%; in [10], 98.2%.
